Where “and” joins values, the source holds several entries; their conditions need not be identical. Equal entries are not always repeated. This is part of a sample that, as a whole, favours compounds with a hit. Of some 83,000 tested, about 20% had one in any assay.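 Step 1: grow cells in 96-well plates. Step 2: add test compound at a single concentration. Step 3: incubate 48 h. Step 4: record percent growth.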 Calls of active or inactive are those of the source. How the source made its calls: active means growth percent below 10; inactive means the rest. Where a SMILES comes first, the peptide text is derived from it. The star is where a group is joined. Trt = c1ccc(C(c2ccccc2)(c2ccccc2)*)cc1; Cbz = O=C(OCc1ccccc1)*
Experiments:
Assay in all cases: NCI-60 one-dose screen, 48 h (100 = growth as untreated, 0 = no growth, -100 = all killed)
Conditions in all cases: 10 µM unless noted
HCT-15 colon = tested on: HCT-15 colon
HT29 colon = tested on: HT29 colon
SNB-75 CNS = tested on: SNB-75 CNS
SNB-19 CNS = tested on: SNB-19 CNS
U251 CNS = tested on: U251 CNS
PC-3 prostate = tested on: PC-3 prostate
SK-MEL-5 melanoma = tested on: SK-MEL-5 melanoma
UACC-62 melanoma = tested on: UACC-62 melanoma
LOX IMVI melanoma = tested on: LOX IMVI melanoma
SK-MEL-28 melanoma = tested on: SK-MEL-28 melanoma
SK-MEL-2 melanoma = tested on: SK-MEL-2 melanoma
EKVX NSCLC = tested on: EKVX NSCLC
SN12C renal = tested on: SN12C renal
UO-31 renal = tested on: UO-31 renal
TK-10 renal = tested on: TK-10 renal
ACHN renal = tested on: ACHN renal
CAKI-1 renal = tested on: CAKI-1 renal
A498 renal = tested on: A498 renal
CCRF-CEM leukemia = tested on: CCRF-CEM leukemia
MOLT-4 leukemia = tested on: MOLT-4 leukemia

Measured: growth

COC(=O)C(CSC(c1ccccc1)(c1ccccc1)c1ccccc1)NC(=O)C(CC(N)=O)NC(=O)OCc1ccccc1 (stereo not drawn) (Cbz-Asn-Cys(Trt)-OMe; configuration not given here)
active: UACC-62 melanoma -11.7% | LOX IMVI melanoma -12% | SK-MEL-2 melanoma -23% | MOLT-4 leukemia 3.12%
inactive: HCT-15 colon 13.7% | HT29 colon 33.7% | SNB-75 CNS 20.3% | SNB-19 CNS 56.2% | U251 CNS 50.2% | PC-3 prostate 36.9% | SK-MEL-5 melanoma 14.1% | SK-MEL-28 melanoma 24.4% | EKVX NSCLC 36.6% | SN12C renal 29.2% | UO-31 renal 58.4% | TK-10 renal 48.4% | ACHN renal 28.3% | CAKI-1 renal 44.3% | A498 renal 21.1% | CCRF-CEM leukemia 40.3%

O[C@H]1[C@H]2c3cc4c(cc3CN3CCC(=C[C@@H]1O)[C@H]23)OCO4
inactive: HCT-15 colon 21.6% | HT29 colon 18.5% | SNB-75 CNS 23% | SNB-19 CNS 28.9% | U251 CNS 22.5% | PC-3 prostate 34.2% | SK-MEL-5 melanoma 14.2% | UACC-62 melanoma 62% | SK-MEL-28 melanoma 20.7% | SK-MEL-2 melanoma 24.5% | EKVX NSCLC 37.2% | SN12C renal 18.8% | UO-31 renal 33% | TK-10 renal 54.1% | CAKI-1 renal 28.1% | A498 renal 51.4% | CCRF-CEM leukemia 23.6%
active: LOX IMVI melanoma 0.731% | ACHN renal 9.15% | MOLT-4 leukemia 8%

Nc1nc(N)c2c(ccc3c2ccn3Cc2cccc([N+](=O)[O-])c2)n1
inactive: CCRF-CEM leukemia 24% | MOLT-4 leukemia 46.2%
active: HCT-15 colon -84.6% | HT29 colon -60% | SNB-75 CNS -89.8% | SNB-19 CNS -92.2% | U251 CNS -87.9% | PC-3 prostate -54.1% | SK-MEL-5 melanoma -98% | UACC-62 melanoma -94.8% | LOX IMVI melanoma -83.4% | SK-MEL-28 melanoma -97.1% | SK-MEL-2 melanoma -92% | EKVX NSCLC -93.8% | SN12C renal -83.6% | UO-31 renal -95.5% | TK-10 renal -92.4% | ACHN renal -97% | A498 renal -89.5%

CCCCCCCCCCCCCCNCc1ccccc1
inactive: HCT-15 colon 45.6% | HT29 colon 26.1% | SNB-75 CNS 82.7% | SNB-19 CNS 85.6% | U251 CNS 57.6% | PC-3 prostate 81.7% | SK-MEL-5 melanoma 62.4% | UACC-62 melanoma 99.1% | LOX IMVI melanoma 53.3% | SK-MEL-28 melanoma 82.4% | SK-MEL-2 melanoma 96.4% | EKVX NSCLC 93.4% | SN12C renal 79% | UO-31 renal 62.4% | TK-10 renal 103% | ACHN renal 90.9% | CAKI-1 renal 82.2% | A498 renal 92.7% | CCRF-CEM leukemia 60.5% | MOLT-4 leukemia 56.4%

Nc1ncnc2c1ncn2C1OC(CO)C(O)C1O (configuration not stated)
inactive: HCT-15 colon 109% and 33.5% and 105% | HT29 colon 109% and 35.6% and 98.4% | SNB-75 CNS 99.1% and 50.2% and 91.3% | SNB-19 CNS 106% and 67.8% and 100% | U251 CNS 107% and 92.7% and 104% | PC-3 prostate 81.4% and 29.8% and 98.9% | SK-MEL-5 melanoma 107% and 103% and 102% | LOX IMVI melanoma 106% and 57.2% and 94.6% | SK-MEL-28 melanoma 116% and 124% and 125% | SK-MEL-2 melanoma 144% and 67.2% and 121% | EKVX NSCLC 116% and 88.3% and 105% | SN12C renal 103% and 90.3% and 97.5% | UO-31 renal 92.9% and 76.6% and 90.3% | TK-10 renal 114% and 106% and 118% | CAKI-1 renal 103% and 109% and 94.5% | A498 renal 123% and 107% and 128% | CCRF-CEM leukemia 96.7% and 119% and 105% | MOLT-4 leukemia 102% and 111% and 109%

Cc1ccc2nc(-[n+]3cc4ccccc4cc3C)ccc2c1
inactive: HCT-15 colon 104% | HT29 colon 14.5% | SNB-75 CNS 34.5% | SNB-19 CNS 27.2% | U251 CNS 22.6% | PC-3 prostate 17.5% | UACC-62 melanoma 30.7% | LOX IMVI melanoma 46.6% | SK-MEL-28 melanoma 43.1% | SK-MEL-2 melanoma 39.5% | EKVX NSCLC 62% | SN12C renal 13.2% | UO-31 renal 88.8% | TK-10 renal 81.9% | A498 renal 52.5% | CCRF-CEM leukemia 40%
active: SK-MEL-5 melanoma -27.5%

NC(=S)N/N=C/c1ccc(Cl)s1
inactive: HCT-15 colon 101% | HT29 colon 108% | SNB-75 CNS 108% | SNB-19 CNS 101% | U251 CNS 101% | PC-3 prostate 101% | SK-MEL-5 melanoma 97.2% | LOX IMVI melanoma 101% | SK-MEL-28 melanoma 108% | SK-MEL-2 melanoma 105% | EKVX NSCLC 76.6% | SN12C renal 101% | UO-31 renal 100% | TK-10 renal 105% | ACHN renal 109% | CAKI-1 renal 98.1% | A498 renal 97.1% | CCRF-CEM leukemia 94.6% | MOLT-4 leukemia 99.2%

O=[N+]([O-])c1ccc2c(N=Nc3ccc4ccccc4c3O)c(O)cc(S(=O)(=O)O)c2c1
inactive: HCT-15 colon 85.1% | HT29 colon 104% | SNB-75 CNS 105% | SNB-19 CNS 79.7% | U251 CNS 57.7% | PC-3 prostate 77.2% | SK-MEL-5 melanoma 85% | UACC-62 melanoma 79.4% | LOX IMVI melanoma 66.2% | SK-MEL-28 melanoma 98.8% | SK-MEL-2 melanoma 102% | EKVX NSCLC 95.2% | SN12C renal 99.4% | TK-10 renal 91.6% | ACHN renal 78.7% | CAKI-1 renal 60.1% | A498 renal 108% | CCRF-CEM leukemia 63.6%

CCCCCCC(C)c1ccccc1O (configuration not stated) (tested in a mixture with another compound)
inactive: HCT-15 colon 105% | HT29 colon 113% | SNB-75 CNS 128% | SNB-19 CNS 106% | U251 CNS 104% | PC-3 prostate 94.8% | SK-MEL-5 melanoma 111% | LOX IMVI melanoma 95.8% | SK-MEL-28 melanoma 111% | SK-MEL-2 melanoma 123% | EKVX NSCLC 110% | SN12C renal 106% | UO-31 renal 99.1% | TK-10 renal 119% | CAKI-1 renal 90.1% | CCRF-CEM leukemia 99.1% | MOLT-4 leukemia 102%

CN=C(N)N/N=C(\C)c1ccc2c(c1)Cc1cc(/C(C)=N/NC(N)=NC)ccc1-2
inactive: PC-3 prostate 15.9% | CAKI-1 renal 23.4%
active: HCT-15 colon 2.4% | HT29 colon -49.7% | SNB-75 CNS -46.5% | SNB-19 CNS -43.6% | U251 CNS -78.9% | SK-MEL-5 melanoma -89.9% | LOX IMVI melanoma -49.3% | SK-MEL-28 melanoma -64.7% | SK-MEL-2 melanoma -60.6% | EKVX NSCLC 6.23% | SN12C renal -49.4% | UO-31 renal 6.24% | TK-10 renal -4.01% | A498 renal -32.7% | CCRF-CEM leukemia -3.32% | MOLT-4 leukemia -10.8%

C[n+]1c(/C=C/c2ccc([N+](=O)[O-])cc2)ccc2ccccc21
inactive: HCT-15 colon 98.6% | HT29 colon 104% | SNB-75 CNS 92.5% | SNB-19 CNS 108% | U251 CNS 99.6% | PC-3 prostate 90% | SK-MEL-5 melanoma 97.9% | LOX IMVI melanoma 92.3% | SK-MEL-28 melanoma 121% | SK-MEL-2 melanoma 103% | EKVX NSCLC 62.8% | SN12C renal 102% | UO-31 renal 63.3% | TK-10 renal 112% | ACHN renal 116% | A498 renal 92.4% | CCRF-CEM leukemia 112%

Cn1c2ccccc2c2nnc(N/N=C/c3ccccn3)nc21
inactive: HCT-15 colon 27.6% | HT29 colon 37% | SNB-75 CNS 31% | SNB-19 CNS 26.1% | U251 CNS 14.2% | PC-3 prostate 28.4% | SK-MEL-28 melanoma 18.5% | SK-MEL-2 melanoma 51.3% | SN12C renal 12.3% | A498 renal 34.5%
active: SK-MEL-5 melanoma -44.1% | LOX IMVI melanoma 1.32% | EKVX NSCLC -11.9% | UO-31 renal 4.82% | TK-10 renal -18.9% | ACHN renal -4.67% | CCRF-CEM leukemia -37.2%

CC(=O)ON=C1C=CC(=C(C#N)c2ccccc2)C=C1
inactive: HT29 colon 82.2% | SNB-75 CNS 19.6% | SNB-19 CNS 82.5% | U251 CNS 22.9% | SK-MEL-5 melanoma 48.1% | UACC-62 melanoma 26.1% | SK-MEL-28 melanoma 55.5% | SK-MEL-2 melanoma 41.2% | EKVX NSCLC 82.7% | SN12C renal 18% | TK-10 renal 21.1% | CAKI-1 renal 19.9% | A498 renal 102% | CCRF-CEM leukemia 23.5%
active: HCT-15 colon 8.51% | PC-3 prostate -1.95% | LOX IMVI melanoma 5.8%

Reference: PubChem BioAssay (NCI)
